The text below walks through data of PubChem BioAssay (NCATS).

Experiment [1] is described as follows: Cell Viability - BJ (AID 421; calls by dose curve;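 further: potency means the concentration at half of the fitted maximal effect; cells exposed to compound for 40 hours at 37 °C before readout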). The following applies: BJ fibroblast viability, qHTS. The method in brief: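 Quantitative HTS: ATP depletion in BJ cells after 40 hr compound exposure in complete culture medium, detected with CellTiter-Glo; AC50 from standard Hill fits.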
(In general: Quantitative high-throughput screening tests each substance at several concentrations.)

Experiment [2] is described as follows: Cellular Toxicity (caspase-3) HUV-EC-C (AID 656). The following applies: HUV-EC-C cells, caspase-3 activation (apoptosis), vehicle = 0, 100 µM tamoxifen = 100%; series mostly up to 92.2 µM. The method in brief: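 Luminescent Caspase-Glo 3/7 readout after 16 h, 37 °C compound exposure of HUV-EC-C endothelial cells, 1000 per well, complete medium. AC50 derived by Hill fitting, with DMSO as baseline and 100 uM tamoxifen as full activation.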

A short description of experiment [3]: Cellular Toxicity (caspase-3) MRC-5 (AID 659). The following applies: MRC-5 cells, luminescence, normalized: DMSO 0%, 10 µM staurosporine 100%; series mostly up to 91.7 µM. In a few lines:
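Concentration-dependent caspase 3/7 activation is measured in human normal lung fibroblasts (MRC-5) following 16-hour treatment. AC50 values come from standard Hill-equation modeling of luminescence normalized to DMSO and 10 uM staurosporine.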

The nature of experiment [4]: Cellular Toxicity (caspase-3) Mesangial (AID 660).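 Further: combined caspase 3 and 7 activity read by Caspase-Glo luminescence; cells exposed to compound for 16 h before the caspase read.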 The note with it: mesangial cells, normalized: DMSO 0%, 100 µM tamoxifen 100%; series mostly up to 91.7 µM. In a few lines:
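Mesangial cells, 1000/well, 5 h settle at 37 °C; compound 16 h, 37 °C; Caspase-Glo 3/7 reagent 20 min RT; luminescence. Norm.: DMSO = 0%, tamoxifen 100 uM = 100%. AC50, Hill fit.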

Experiment [5] can be described thus: Cellular Toxicity (caspase-3) SK-N-SH (AID 661). The following applies: SK-N-SH caspase-3 activation, qHTS; series mostly up to 91.7 µM. The method in brief:
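Human neuroblastoma SK-N-SH, 1500 cells/well, 5 hr pre-incubation, then compound 16 hr, 37 °C. Caspase-Glo 3/7 reagent, 1 hr RT, luminescence. Norm. to DMSO/10 uM staurosporine; Hill-fit AC50.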

A short description of experiment [6]: Cellular Toxicity (caspase-3) Hek293 (AID 664).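 Further: cells exposed to compound for 16 h at 37 °C before readout.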 The following applies: HEK293 caspase-3 activation, DMSO = 0%, 100 µM tamoxifen = 100%; at 92.2 µM (top of the series). In a few lines:
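Cells plated, 5 hr at 37 °C; compounds added; 16 hr at 37 °C; Caspase-Glo 3/7 reagent, 20 min RT; luminescence read. Activation expressed relative to DMSO and 100 uM tamoxifen, AC50 by Hill model.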

A short description of experiment [7]: Cellular Toxicity (caspase-3) NIH 3T3 (AID 666).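 Further: caspase signal read after 16 h compound exposure; 0% = DMSO basal and 100% = 100 µM tamoxifen stimulation.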 The following applies: NIH 3T3 caspase-3 activation, apoptosis/toxicity; series mostly up to 92.2 µM. The method in brief: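 Luminescence from aminoluciferin released by caspase-3/7 cleavage of a peptide substrate served as read-out. Mouse fibroblast NIH 3T3 cells were exposed to compounds over a concentration range for 16 hours, and AC50 values came from standard Hill modelling.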

The target in experiment [8] is Cytochrome P450 3A4 (Homo sapiens) (UniProt P08684). Nature of the experiment: qHTS Assay for Inhibitors and Substrates of Cytochrome P450 3A4 (AID 884). Further: nearly all actives have a fitted effect of over 50% in size. Further: potency means the concentration at half of the fitted maximal effect. The following applies: recombinant CYP3A4, Luciferin-PPXE luminescence; series mostly up to 57.1 µM. The method in brief:
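20 nM human CYP3A4 with 25 uM Luciferin-PPXE (at KM) in 200 mM KPO4, preincubated 10 min with compound; NADPH regeneration started a 60 min RT reaction. Luciferin detected by luminescence, normalized to 57 uM ketoconazole as full inhibition.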

A short description of experiment [9]: MultiTox-Fluor Cytotoxicity Assay - LYMP1-001 - Dead Cells (AID 946).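 Further: 0% = DMSO and 100% = tetraoctylammonium bromide.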 The note with it: LYMP1-001 lymphoblastoid cells, dead-cell protease fluorescence; series mostly up to 92.2 µM. The method in brief: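 In this qHTS, 15 uM tetraoctylammonium bromide defined 100% and DMSO defined basal activity. Lymphoblastoid cells (LYMP1-001, 2500 per well) received compound for 16 hr at 37 C before a fluorogenic dead-cell substrate readout at 485/520 nm.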

Experiment [10] can be described thus: Cell Viability - LYMP1-002 - Assay at 16 hr (AID 948).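 Further: 0% = DMSO alone and full effect = 92 µM tetraoctylammonium bromide.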 The following applies: LYMP1-002 lymphoblastoid cell viability; series mostly up to 92.2 µM. The method in brief:
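ATP luminescence (CellTiter-Glo) was measured after 16 hr compound exposure at 37 C of 2500 lymphoblastoid LYMP1-002 cells per well. Concentration-response curves were fitted with the Hill equation to give AC50.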

Experiment [11] is described as follows: MultiTox-Fluor Cytotoxicity Assay - LYMP1-003 - Live Cells (AID 962).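 Further: cells exposed to compound for 16 hours at 37 °C; 0% = DMSO only and full loss = 92 µM tetraoctylammonium bromide; cytotoxic hits lower the live-cell protease signal.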 The following applies: LYMP1-003 lymphoblastoid cells, MultiTox-Fluor live-cell protease fluorescence; series mostly up to 92.2 µM. In a few lines: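 qHTS, 1536-well; 2500 cells/well LYMP1-003; 5 hr 37 C settle; cpd 16 hr 37 C; MultiTox-Fluor reagent 60 min RT; live-cell protease fluor. 405/510; Hill-fit AC50; tetraoctylammonium bromide pos. ctrl.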

Experiment [12] can be described thus: Cell Viability - LYMP2-003 (AID 965).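 Further: cells exposed to compounds for 24 h before reading; 0% = DMSO only and full effect = 92 µM tetraoctylammonium bromide; nearly all actives have a fitted effect of over 50% in size.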 The following applies: LYMP2-003 lymphoblastoid cell viability; series mostly up to 92.2 µM. In a few lines: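 CellTiter-Glo luminescence quantified ATP loss after 24 h compound treatment of LYMP2-003 lymphoblastoid cells at 37 C. Titration series were fitted with the standard Hill equation to give AC50.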
Experiment [13] is described as follows: Cell Viability - LYMP2-026 (AID 989). Further: on the % scale 0 is the no-effect control and ±100 the full control effect; nearly all actives have a fitted effect of over 50% in size. The following applies: LYMP2-026 lymphoblastoid cell viability, qHTS; series mostly up to 92.2 µM. In a few lines: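 Luminescent ATP signal (CellTiter-Glo, 30 min room temperature) measures viable lymphoblastoid cells after 24 hr compound treatment at 37 C. Decreased ATP reflects acute toxicity; AC50 values come from Hill-equation modeling.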

Experiment [14] can be described thus: qHTS Assay for Identification of Small Molecule Inducers of Hypoxia Response (AID 2120; active means well fitted curve in the direction sought with a large enough effect in the signal ratio, with a control signal flat, not every such curve was filed as active; the % refers to the signal ratio; further: 0% is about no effect). The following applies: hypoxia response reporter cells, beta-lactamase ratio readout; series mostly up to 104 µM. In a few lines: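 ME-180 HRE-bla cells plated in Opti-MEM/0.5% dialyzed FBS, rested 4-5 h, then dosed with compound titrations by pin tool. After 17 h at 37 degrees C, CCF4 dye loaded 2.5 h at RT; 460/530 nm ratio gave %Activity and AC50.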

The nature of experiment [15]: qHTS assay for environmental chemicals that activate the Aryl hydrocarbon Receptor (AhR) signaling pathway (AID 651777). Further: nearly all actives have a fitted effect of over 15% in size. Further: potency means the concentration at half of the fitted maximal effect. On activation: % of control where 0% means no effect. The following applies: 1A2-DRE human hepatoma cells, luciferase, 24 h; activation: stronger effect = higher value. In a few lines: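 Luminescence (One-Glo, 30 min, room temperature) reports AhR-driven luciferase in stably transfected human hepatoma cells bearing DRE and CYP1A2 promoter. Cells (1,200/well) were treated with compound for 24 hr at 37 C in qHTS format.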

The target of experiment [16] is Peroxisome proliferator-activated receptor alpha (Homo sapiens) (UniProt Q07869). Nature of the experiment: qHTS assay for small molecule agonists of the peroxisome proliferator-activated receptor alpha (PPARalpha) signaling pathway (AID 651778). Further: % of control where 0% means no effect. The following applies: PathHunter PPARalpha complementation, chemiluminescence, 6 h; stronger effect = higher value. In a few lines:
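Chemiluminescence from complemented enzyme reported PPARalpha activation in cells after 6 hr of compound treatment at 37 C. The detection reagent was incubated for 60 min at room temperature, and compounds were scored as agonists.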

A short description of experiment [17]: qHTS assay for small molecule agonists of the antioxidant response element (ARE) signaling pathway measured by Nrf2-dependant transcriptional activity - cell viability counter screen (AID 720653; active means well fitted curve in the direction sought with a large enough effect in the repeat runs; an effect the other way counts as inactive or inconclusive; further: on the % scale 0 is the no-effect control and ±100 the full control effect). The note with it: ARE-bla HepG2 viability, CellTiter-Glo ATP luminescence, 16 h; stronger effect = lower value. In a few lines:
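Cytotoxicity counter screen: intracellular ATP quantified by CellTiter-Glo luminescence in the same ARE-bla HepG2 plates, after 16 h compound exposure and a 2 h beta-lactamase substrate step.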

Experiment [18] in a line: qHTS assay for cell viability of the p53RE-bla HCT-116 cell line (AID 743292). Further: on the % scale 0 is the no-effect control and ±100 the full control effect; nearly all actives have a fitted effect of over 55% in size. The following applies: p53RE-bla HCT-116 viability, ATP luminescence, 16 h; series mostly up to 95 µM. In a few lines:
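ATP-based luminescent viability (CellTiter-Glo, 30 min RT) after 16 h compound treatment at 37 C of p53RE-bla HCT-116 cells, seeded at 4,000 cells/well and rested 5 h before dosing.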

Experiment [19] is described as follows: Cell Viability - LYMP1-002 - Assay at 40 hr (AID 994). Further: nearly all actives have a fitted effect of over 60% in size. Further: potency means the concentration at half of the fitted maximal effect. The note with it: LYMP1-002 lymphoblastoid cell viability; series mostly up to 92.2 µM. The method in brief: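 Luminescent ATP signal served as the viability readout, with decreases taken as toxicity. Cells were treated with compounds across a concentration range for 40 hours at 37 C, and AC50 values came from standard Hill modeling.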

Several values for one entry are separate records, joined by “and”; a condition that tells them apart may be missing. Identical values can stand only once. Values without a mark were called inactive. Records with an inconclusive call do not appear. Activity calls are given as the source filed them. Unless noted, the call rests on the fitted dose curve; in most records, active means well fitted curve in the direction sought with a large enough effect; inconclusive means small, poorly fitted or top-dose-only effect, or another doubt; inactive means no such curve, though single readings can be large; an effect the other way counts as inactive or inconclusive. A value given as a limit tells only on which side of the number the result lay.

Cytochrome P450 3A4 (Homo sapiens), sequence (P08684 whole entry, looked up): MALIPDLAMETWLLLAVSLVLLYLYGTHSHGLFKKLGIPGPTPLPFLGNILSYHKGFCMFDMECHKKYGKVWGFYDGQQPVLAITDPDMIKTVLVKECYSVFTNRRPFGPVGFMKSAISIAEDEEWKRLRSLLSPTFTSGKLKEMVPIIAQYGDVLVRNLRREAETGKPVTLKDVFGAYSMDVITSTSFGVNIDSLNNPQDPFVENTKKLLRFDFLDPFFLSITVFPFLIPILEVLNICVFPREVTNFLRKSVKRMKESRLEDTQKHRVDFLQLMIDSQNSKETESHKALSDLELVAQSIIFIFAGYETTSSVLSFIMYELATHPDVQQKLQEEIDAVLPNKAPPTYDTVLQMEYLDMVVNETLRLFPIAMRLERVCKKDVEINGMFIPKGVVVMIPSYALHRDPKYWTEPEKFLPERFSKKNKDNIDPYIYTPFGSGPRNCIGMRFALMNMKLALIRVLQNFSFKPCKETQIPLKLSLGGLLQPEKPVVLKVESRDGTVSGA
Peroxisome proliferator-activated receptor alpha (Homo sapiens), sequence (Q07869 whole entry, looked up): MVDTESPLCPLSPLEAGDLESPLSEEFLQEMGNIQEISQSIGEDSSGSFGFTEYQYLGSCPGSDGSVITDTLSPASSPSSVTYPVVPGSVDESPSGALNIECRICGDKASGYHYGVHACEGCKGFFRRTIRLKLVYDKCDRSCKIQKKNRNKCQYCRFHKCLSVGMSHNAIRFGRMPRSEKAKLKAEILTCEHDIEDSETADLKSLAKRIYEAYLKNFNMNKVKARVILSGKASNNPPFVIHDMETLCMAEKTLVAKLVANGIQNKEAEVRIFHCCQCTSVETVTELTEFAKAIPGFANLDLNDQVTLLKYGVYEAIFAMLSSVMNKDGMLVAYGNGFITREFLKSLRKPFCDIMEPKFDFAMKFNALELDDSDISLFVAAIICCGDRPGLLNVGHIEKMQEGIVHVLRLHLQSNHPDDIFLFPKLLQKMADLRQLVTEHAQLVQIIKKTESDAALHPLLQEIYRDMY

`Nc1cc(Cl)ccc1O`: the values for the Potency in experiment [1] and in experiment [15] were > 92 µM and 44.7 µM (active), respectively. In addition, the compound was classed as inactive in [2], in experiment [3], in [4], in experiment [9], in [10] and in experiment [11]. For the same compound, the Potency entry in experiment [5], in experiment [7], in [8], in [12], in experiment [13] and in experiment [14] was “inactive” in each case. Also, in experiment [18], the Potency entry was “inactive”. Further, in [6], the caspase-3 activation is 4.86%. The max response in experiment [16] is 0.902%; in experiment [17], -22.1%.
Consider `Oc1cccc(Cl)c1`, for which the Potency in experiment [1] is > 92 µM. For the same compound, the result in experiment [2], in experiment [3], in [4], in experiment [9], in experiment [10] and in [11] was inactive. Besides, the Potency entry in experiment [5], in [7], in experiment [8], in experiment [12], in experiment [13] and in experiment [19] was “inactive” throughout. Further, the Potency result in [14] and in experiment [18] was “inactive” in each case. For the same compound, the caspase-3 activation in experiment [6] is -0.037%. For the same compound, in experiment [15], the activation was -0.063%. Also, the max response was 16.7% in experiment [16] and -6.82% in [17].
In the case of `CC(C)(C)OOC(=O)c1ccccc1`, the Potency in experiment [1] is > 92 µM. Also, the compound was called inactive in experiment [2], in [3], in experiment [4], in [9], in experiment [10] and in experiment [11]. The Potency entry in experiment [5], in experiment [7], in experiment [8], in experiment [12], in experiment [13] and in experiment [19] was “inactive” throughout. The Potency result in [14] and in experiment [18] was “inactive” in each case. Besides, the caspase-3 activation in [6] is -1.73%. The activation in experiment [15] was -1.19% and 0.23%. Moreover, the max response is -5.26% and -0.274% in [16]; 3.96% and -1.99% in experiment [17].
With `O=[N+]([O-])c1ccc(O)c([N+](=O)[O-])c1`, in experiment [1], the Potency is > 92 µM. Also, the call in [2], in experiment [3], in [4], in [9], in experiment [10] and in experiment [11] was inactive. The Potency entry in experiment [5], in experiment [7], in [8], in [12], in [13] and in experiment [19] was “inactive” in each case. Also, the Potency entry in [14] and in experiment [18] was “inactive” in each case. Moreover, the caspase-3 activation in experiment [6] is -5.23%. In addition, the activation in experiment [15] is 0.436%. Also, the values for the max response in experiment [16] and in experiment [17] were -7.09% and -10%, respectively.
`Cc1cc(N=Nc2ccccc2C)ccc1N`: the Potency in experiment [1] is > 92 µM; in experiment [8], 5.01 µM (active); in [15], 44.7 µM (active). The result in experiment [2], in experiment [3], in experiment [4], in experiment [9], in experiment [10] and in [11] was inactive. Also, the Potency result in [5], in experiment [7], in experiment [12], in experiment [13], in experiment [19] and in [14] was “inactive” in each case. The Potency result in experiment [18] was “inactive”. The caspase-3 activation in experiment [6] was -5.62%. Also, the max response in [16] is -6.65% and -1.39%; in experiment [17] it was -2.89% and 2.65%.
With `C(CCOCC1CO1)COCC1CO1` (configuration not stated), the Potency is > 92 µM in experiment [1] and 39.8 µM (active) in [19]. Also, the compound was called inactive in [2], in experiment [3], in [4], in experiment [10] and in experiment [11]. Also, the Potency result in [5], in experiment [7], in [8], in experiment [12], in experiment [13] and in [14] was “inactive” in each case. Moreover, in experiment [18], the Potency entry was “inactive”. Moreover, the caspase-3 activation in experiment [6] was 0.467%. The activation in experiment [15] was 0.374%. Besides, the max response in experiment [16] was -0.765%; in experiment [17], 15.2%.
